In PubChem BioAssay (NCATS):
Results filed as inconclusive are left out. Activity calls are given as the source filed them. Calls come from the whole dose curve; as a rule, active = well fitted curve in the direction sought with a large enough effect; inconclusive = small, poorly fitted or top-dose-only effect, or another doubt; inactive = no such curve, though single readings can be large; an effect the other way counts as inactive or inconclusive.

Tests used:
[1] = Cellular Toxicity (caspase-3) Renal Proximal Tubule (AID 667); settings: renal proximal tubule cells; at 91.7 µM (top of the series), primary cells freshly taken from rat, solvent-only wells 0%, staurosporine 100% unless noted;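 note: cells exposed to compound for 16 hours at 37 °C before detection; 0% = DMSO basal and 100% = 10 µM staurosporine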
Outline: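 Freshly isolated primary rat kidney proximal tubule cells, 1000/well, treated 16 hr at 37 °C, then Caspase-Glo 3/7 luminescence after 1 hr. Normalized to DMSO and 10 uM staurosporine; AC50 from Hill fit.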

[2] = molecular target: Cytochrome P450 3A4 (Homo sapiens) (UniProt P08684); experiment: qHTS Assay for Activators of Cytochrome P450 3A4 (AID 885); note: nearly all actives have a fitted effect of over 65% in size
Outline: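 CYP3A4 activity: Luciferin-PPXE O-dealkylation, 25uM substrate, 200mM KPO4, RT throughout. Read-out is luciferase luminescence; higher values reflect activation.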

[3] = Cell Viability - LYMP2-001 (AID 921);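 note: 0% = DMSO only and full inhibition = tetraoctylammonium bromide control wells; nearly all actives have a fitted effect of over 70% in size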
Outline: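 Human lymphoblastoid LYMP2-001 cells, 2500 per well, in complete medium, treated 24 h at 37 C. Viability from cellular ATP by CellTiter-Glo luminescence; AC50 from Hill-equation fits of qHTS concentration-response.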

[4] = MultiTox-Fluor Cytotoxicity Assay - LYMP1-001 - Dead Cells (AID 946);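 note: cells exposed to compound for 16 h; 0% = DMSO and 100% = tetraoctylammonium bromide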
Outline: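 AC50 from Hill fit of concentration-response; data normalized to DMSO (basal) and 15 uM tetraoctylammonium bromide (100%). LYMP1-001 lymphoblastoid cells, 2500/well, 16 hr compound at 37 C; dead-cell protease fluorescence, Ex/Em 485/520.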

[5] = MultiTox-Fluor Cytotoxicity Assay - LYMP1-001 - Live Cells (AID 947);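 note: 0% = DMSO only and full inhibition = tetraoctylammonium bromide control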
[6] = Cell Viability - LYMP1-002 - Assay at 16 hr (AID 948);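 note: 0% = DMSO alone and full effect = 92 µM tetraoctylammonium bromide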
Outline: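 LYMP1-002 human lymphoblastoid cells, 2500/well, were treated with compounds for 16 hr at 37 C in complete medium. Viability was read as intracellular ATP by CellTiter-Glo luminescence, and AC50 was derived from a Hill fit to concentration-response data.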

[7] = MultiTox-Fluor Cytotoxicity Assay - LYMP1-002 - Dead Cells (AID 960);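 note: cells exposed to compound for 16 h at 37 °C; 0% = DMSO and 100% = tetraoctylammonium bromide; nearly all actives have a fitted effect of over 60% in size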
Outline: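 Readout: fluorescence at 485/520 from cell-impermeant bis-AAF-R110 cleaved by proteases leaking from damaged cells. LYMP1-002 lymphoblastoid line, 16 hr compound treatment at 37 C, concentration-response in qHTS format; Hill-equation AC50 values.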

[8] = MultiTox-Fluor Cytotoxicity Assay - LYMP1-003 - Dead Cells (AID 961);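 note: cells exposed to compound for 16 h at 37 °C; 0% = DMSO and 100% = tetraoctylammonium bromide; nearly all actives have a fitted effect of over 70% in size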
Outline: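 Human lymphoblastoid LYMP1-003 cells (2500/well) were treated with compounds for 16 hr at 37 C in complete medium. Dead-cell protease release was read by bis-AAF-R110 fluorescence (Ex/Em 485/520). AC50 came from Hill fits, normalized to DMSO and 15 uM tetraoctylammonium bromide.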

[9] = MultiTox-Fluor Cytotoxicity Assay - LYMP1-003 - Live Cells (AID 962);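 note: cells exposed to compound for 16 hours at 37 °C; 0% = DMSO only and full loss = 92 µM tetraoctylammonium bromide; cytotoxic hits lower the live-cell protease signal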
Outline: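 Readout: live-cell fluorescence (Ex/Em=405/510) from GF-AFC cleavage after 60 min MultiTox-Fluor reagent at room temperature. Lymphoblastoid LYMP1-003 cells, 16 hr compound treatment, 37 C. Concentration-response fitted to standard Hill equation for AC50.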

[10] = Cell Viability - LYMP1-003 - Assay at 24 hr (AID 963);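 note: plate controls were DMSO only for no effect and tetraoctylammonium bromide positive control for full effect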
Outline: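 CellTiter-Glo luminescence (intracellular ATP) read after 24 hr, 37 C compound exposure of 2500 LYMP1-003 human lymphoblastoid cells/well in complete medium; qHTS concentration series; AC50 via standard Hill equation.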

[11] = Cell Viability - LYMP1-003 - Assay at 40 hr (AID 964); note: % is set by controls: 0 for no effect and ±100 for the full control effect; nearly all actives have a fitted effect of over 60% in size
Outline: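 LYMP1-003 lymphoblastoid cells, 2500/well; 5 hr preincubation, 40 hr compound exposure, 37 C; CellTiter-Glo 30 min RT; luminescence; Hill-fit AC50. Positive control tetraoctylammonium bromide.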

[12] = Cell Viability - LYMP2-003 (AID 965);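 note: cells exposed to compounds for 24 h before reading; 0% = DMSO only and full effect = 92 µM tetraoctylammonium bromide; nearly all actives have a fitted effect of over 50% in size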
Outline: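 Human lymphoblastoid LYMP2-003 cells, 2500/well, exposed to compounds for 24 h at 37 C in complete medium. Viability read as intracellular ATP by CellTiter-Glo luminescence; AC50 from Hill-equation fits of qHTS concentration-response data.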

[13] = Cell Viability - LYMP2-004 (AID 966);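 note: plate controls were DMSO only for no effect and tetraoctylammonium bromide control for full effect; nearly all actives have a fitted effect of over 65% in size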
Outline: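 Luminescent ATP read-out (CellTiter-Glo, 30 min RT) after 24 hr compound exposure at 37 C; 2500 lymphoblastoid cells/well, complete medium. Decrease in ATP = cytotoxicity; AC50 from standard Hill model.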

[14] = Cell Viability - LYMP2-009 (AID 968);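 note: 0% = DMSO alone and the full-kill end = tetraoctylammonium bromide at 92 µM; nearly all actives have a fitted effect of over 55% in size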
[15] = Cell Viability - LYMP2-011 (AID 969);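 note: 0% = DMSO only and full inhibition = 92 µM tetraoctylammonium bromide; nearly all actives have a fitted effect of over 60% in size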
Outline: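 Luminescent ATP read-out (CellTiter-Glo, 30 min RT) after 24 hr compound exposure at 37 C in human lymphoblastoid cells, 2500 cells/well. Decreasing ATP indicates cytotoxicity; AC50 from standard Hill fit.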

[16] = Cell Viability - LYMP2-015 (AID 971);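 note: 0% = DMSO only and full effect = 92 µM tetraoctylammonium bromide; nearly all actives have a fitted effect of over 55% in size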
Outline: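 qHTS cytotoxicity: 2500 cells/well, 5 hr 37 C, compound 24 hr 37 C, CellTiter-Glo 30 min RT, luminescence. Loss of ATP = toxicity; AC50 via standard Hill fit.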

[17] = Cell Viability - LYMP2-017 (AID 972); note: % is set by controls: 0 for no effect and ±100 for the full control effect; nearly all actives have a fitted effect of over 55% in size
Outline: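 Luminescent ATP read-out (CellTiter-Glo, 30 min RT) reports viable cell number. Cells: human lymphoblastoid line, 2500 per well, 5 hr preincubation, 24 hr compound exposure at 37 C. AC50 is derived from qHTS concentration-response data using the standard Hill model.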

[18] = Cell Viability - LYMP2-019 (AID 973);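 note: 0% = DMSO alone and full effect = 92 µM tetraoctylammonium bromide; nearly all actives have a fitted effect of over 55% in size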
Outline: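 qHTS, 1536-well; 2500 cells/well; 5 hr pre-incubation, 24 hr compound exposure, 37 C; CellTiter-Glo added, 30 min RT; luminescence read; AC50 via standard Hill equation.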

[19] = Cell Viability - LYMP2-021 (AID 974)
Outline: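 ATP luminescence (CellTiter-Glo, 30 min RT) after 24 h compound exposure at 37 C; 2500 human lymphoblastoid cells/well, 5 h settle beforehand. Cytotoxicity = concentration-dependent ATP drop, AC50 by Hill fit.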

[20] = Cell Viability - LYMP2-023 (AID 975)
Outline: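 CellTiter-Glo luminescence after 30 min at room temperature; decrease in intracellular ATP reflects toxicity. Cells: human lymphoblastoid line, 2500/well, 24 hr compound exposure at 37 C. AC50 fitted to standard Hill equation from concentration-response.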

[21] = Cell Viability - LYMP2-025 (AID 976);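 note: plate controls were DMSO only for no effect and tetraoctylammonium bromide control for full effect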
Outline: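 CellTiter-Glo luminescence (cellular ATP) after 24 h compound exposure at 37 C; LYMP2-025 human lymphoblastoid cells, 2500/well, complete medium. Tetraoctylammonium bromide positive control. AC50 by Hill equation fit of qHTS concentration-response.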

[22] = Cell Viability - LYMP2-002 (AID 977);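 note: plate controls were DMSO only for no effect and 92 µM tetraoctylammonium bromide for full effect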
Outline: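 In this qHTS viability screen, 2500 human lymphoblastoid cells per well receive compound for 24 hr at 37 C, and luciferase-based ATP luminescence gives the viability signal. Tetraoctylammonium bromide serves as positive control.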

[23] = Cell Viability - LYMP2-006 (AID 978); note: % is set by controls: 0 for no effect and ±100 for the full control effect; nearly all actives have a fitted effect of over 60% in size
Outline: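 Human lymphoblastoid cells (LYMP2-006), 2500/well in complete medium, were treated with compound for 24 hr at 37 C. Cellular ATP was read by CellTiter-Glo luminescence after 30 min, and AC50 values came from Hill-equation fits of concentration-response data.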

[24] = Cell Viability - LYMP2-008 (AID 980)
Outline: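 Luminescent ATP read-out (CellTiter-Glo, 30 min RT) after 24 hr compound exposure at 37 C of human lymphoblastoid cells in complete medium. Decrease in ATP taken as cytotoxicity; AC50 derived by standard Hill fit of qHTS concentration-response data.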

Sequence of Cytochrome P450 3A4 (Homo sapiens) (P08684 whole entry, looked up): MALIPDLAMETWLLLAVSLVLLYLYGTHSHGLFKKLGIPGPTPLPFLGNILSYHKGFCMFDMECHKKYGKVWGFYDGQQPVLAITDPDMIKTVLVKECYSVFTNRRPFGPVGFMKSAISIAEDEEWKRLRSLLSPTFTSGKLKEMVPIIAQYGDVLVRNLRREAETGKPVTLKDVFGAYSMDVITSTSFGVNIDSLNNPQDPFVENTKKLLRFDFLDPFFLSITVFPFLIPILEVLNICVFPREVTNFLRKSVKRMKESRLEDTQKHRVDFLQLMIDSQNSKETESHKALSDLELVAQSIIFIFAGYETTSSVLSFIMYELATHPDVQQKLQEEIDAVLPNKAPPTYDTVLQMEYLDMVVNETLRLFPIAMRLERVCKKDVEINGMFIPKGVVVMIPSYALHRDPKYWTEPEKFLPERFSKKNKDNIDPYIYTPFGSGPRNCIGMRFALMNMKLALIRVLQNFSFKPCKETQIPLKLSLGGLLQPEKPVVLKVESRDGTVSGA

COC1=CC(=O)OC(CCc2ccccc2)C1 (centres undefined)
inactive: caspase-3 activation [1] 1.48% | Potency [2] | Potency [3] | Potency [4] | Potency [5] | Potency [6] | Potency [7] | Potency [8] | Potency [9] | Potency [10] | Potency [11] | Potency [12] | Potency [13] | Potency [14] | Potency [15] | Potency [16] | Potency [17] | Potency [18] | Potency [19] | Potency [20] | Potency [21] | Potency [22] | Potency [23] | Potency [24]
